Measurements published in PubChem BioAssay (EPA / NIEHS).
Several values for one entry are separate records, joined by “and”; a condition that tells them apart may be missing. Identical values can stand only once. Inconclusive results are not listed. A structure can be active in one record and inactive in another. Activity calls are given as the source filed them. Rule for the calls, unless noted: active = hit-call score of the fitted dose curve at least 0.9, where 1 is the maximum; inactive = score below 0.9.

Experiments:
[1] = target: X-box-binding protein 1 (Homo sapiens) (UniProt P17861); assay: ATG_Xbp1_CIS: Attagene CIS-FACTORIAL HepG2 Assay for human X-box Binding Protein 1 (XBP1) (AID 2282972); conditions: HepG2 XBP1 cis-element reporter, Attagene multiplex; actives raise or lower the signal
Summary of the method: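 HepG2, transient MRTU transfection (cis-promoter driven), 24 h compound exposure. Total RNA → oligo(dT) RT → PCR → 6-FAM labeling → HpaI cut → CE. Bidirectional fit vs DMSO.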

[2] = ATG_M_19_TRANS: Attagene TRANS-FACTORIAL HepG2 Assay for M19 Transcription Factor (Internal Marker) (AID 2282974; active = hit-call score of the fitted dose curve at least 0.9, where 1 is the maximum); conditions: HepG2 Attagene TRANS-FACTORIAL M19 internal marker reporter
Summary of the method: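 Cells: human HepG2, transiently transfected with multiplexed reporter transcription units. Exposure: 24 h. Detection: RT-PCR of reporter mRNA with capillary electrophoresis. Analysis: gain-of-signal vs DMSO.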

[3] = ATG_GAL4_TRANS: Attagene TRANS-FACTORIAL HepG2 Assay for GAL4 (Internal Marker) (AID 2282976; active = hit-call score of the fitted dose curve at least 0.9, where 1 is the maximum); conditions: HepG2 Attagene TRANS GAL4 internal marker reporter
Summary of the method: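 Fluorescence from capillary electrophoresis of labelled RT-PCR products quantifies reporter mRNA induction after 24 h dosing of HepG2 cells carrying transfected GAL4-UAS reporter transcription units. Vehicle DMSO serves as baseline.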

[4] = target: Oxysterols receptor LXR-alpha (Homo sapiens) (UniProt Q13133); assay: ATG_LXRa_TRANS: Attagene TRANS-FACTORIAL HepG2 Assay for human Liver X Receptor alpha (LXRa) (AID 2282980; active = hit-call score of the fitted dose curve at least 0.9, where 1 is the maximum); conditions: HepG2 Attagene TRANS reporter, LXRa transactivation
Summary of the method: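 Transient HepG2 transfectants, 24 h dosing, RT-PCR/CE mRNA reporter quantitation; gain-of-signal vs DMSO.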

[5] = target: Oxysterols receptor LXR-beta (Homo sapiens) (UniProt P55055); assay: ATG_LXRb_TRANS: Attagene TRANS-FACTORIAL HepG2 Assay for human Liver X Receptor beta (LXRb) (AID 2282981; active = hit-call score of the fitted dose curve at least 0.9, where 1 is the maximum); conditions: HepG2 Attagene TRANS GAL4-LXRb reporter, mRNA
Summary of the method: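 Transient transfection HepG2 (multiplexed RTUs, GAL4-UAS); NR-Gal4 chimera; 24 h exposure; RNA → RT-PCR → 6-FAM primer extension → HpaI → CE; increase vs DMSO.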

[6] = target: Hepatocyte nuclear factor 4-alpha (Homo sapiens) (UniProt P41235); assay: ATG_HNF4a_TRANS: Attagene TRANS-FACTORIAL HepG2 Assay for human Hepatocyte Nuclear Factor 4 alpha (HNF4a) (AID 2282982; active = hit-call score of the fitted dose curve at least 0.9, where 1 is the maximum); conditions: HepG2 HNF4a transactivation reporter, mRNA readout
Summary of the method: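 Readout is fluorescent reporter-transcript fragments resolved by capillary electrophoresis after RT-PCR from HepG2 cells dosed for 24 h. Cells carried transfected GAL4-UAS reporter constructs measuring exogenous NR-GAL4 chimera activity; DMSO served as baseline.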

[7] = ATG_M_32_TRANS: Attagene TRANS-FACTORIAL HepG2 Assay for M32 Transcription Factor (Internal Marker) (AID 2282984; active = hit-call score of the fitted dose curve at least 0.9, where 1 is the maximum;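 note: transcript level of a background control reporter unit measured by RT-PCR and capillary electrophoresis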); conditions: HepG2 Attagene TRANS M32 internal marker reporter
Summary of the method: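 Measures reporter mRNA induction in human HepG2 liver cells after 24 h chemical treatment. Transcripts from transiently transfected GAL4-UAS reporter units are amplified, fluorescently labelled and sized by capillary electrophoresis; gain of signal relative to DMSO.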

[8] = target: Nuclear receptor subfamily 4 group A member 2 (Homo sapiens) (UniProt P43354); assay: ATG_NURR1_TRANS: Attagene TRANS-FACTORIAL HepG2 Assay for human Nuclear Receptor Related Protein 1 (NURR1) (AID 2282985; active = hit-call score of the fitted dose curve at least 0.9, where 1 is the maximum); conditions: HepG2 Attagene TRANS reporter, mRNA readout
Summary of the method: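 Transient transfection of HepG2, human liver cells, with multiple GAL4-UAS reporter transcription units. Cells dosed 24 h, RNA isolated, reverse-transcribed, PCR-amplified, FAM-labelled, HpaI-digested, sized by capillary electrophoresis. DMSO served as negative control.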

[9] = target: Transcriptional activator Myb (Homo sapiens) (UniProt P10242); assay: ATG_Myb_CIS: Attagene CIS-FACTORIAL HepG2 Assay for human Myeloblastosis (Myb) Proto-Oncogene Transcription Factor (AID 2282986); conditions: HepG2 Attagene CIS-FACTORIAL Myb reporter transcription; actives raise or lower the signal
Summary of the method: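 Steps: transfect HepG2 with cis-regulated reporter units; dose with chemical for 24 h; isolate RNA, reverse-transcribe, PCR-amplify and FAM-label reporter sequences; digest with HpaI; resolve by capillary electrophoresis. Activity fitted in both directions relative to DMSO.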

[10] = target: Nuclear respiratory factor 1 (Homo sapiens) (UniProt Q16656); assay: ATG_NRF1_CIS: Attagene CIS-FACTORIAL HepG2 Assay for human Nuclear Respiratory Factor 1 (NRF1) Orphan Gene (AID 2282987); conditions: HepG2 NRF1 cis-element reporter, Attagene multiplex; actives raise or lower the signal
Summary of the method: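 Fluorescence intensity of labelled reporter cDNA fragments, resolved by capillary electrophoresis, served as readout for NRF1 cis-element activity. Transiently transfected HepG2 cells were dosed for 24 hours; activity in either direction was fitted against DMSO negative control.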

[11] = ATG_NFI_CIS: Attagene CIS-FACTORIAL HepG2 Assay for human Nuclear Factor I (NFI) (AID 2282989); conditions: HepG2 cis-regulatory reporter, NFI response element transcription; actives raise or lower the signal
Summary of the method: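 Read-out: reporter mRNA via RT-PCR plus capillary electrophoresis with fluorescence detection. Transiently transfected HepG2 (endogenous TF activity on cis promoters), 24 h compound exposure; gain or loss of signal fitted against DMSO.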

[12] = target: Myc proto-oncogene protein (Homo sapiens) (UniProt P01106); assay: ATG_Myc_CIS: Attagene CIS-FACTORIAL HepG2 Assay for human Myelocytomatosis (Myc) Proto-Oncogene Transcription Factor (AID 2282990); conditions: HepG2, Attagene cis-reporter transcription factor activity; actives raise or lower the signal
Summary of the method: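 HepG2, transient MRTU transfection (cis promoters, endogenous TFs); 24 h dosing; TriZol RNA → oligo(dT) RT → PCR → 6-FAM primer extension → HpaI cut → CE. Bidirectional fit vs DMSO.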

[13] = target: Glucocorticoid receptor (Homo sapiens) (UniProt P04150); assay: ATG_GR_TRANS: Attagene TRANS-FACTORIAL HepG2 Assay for human Glucocorticoid Receptor (GR) (AID 2282978; active = hit-call score of the fitted dose curve at least 0.9, where 1 is the maximum;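 note: activators score as hits since higher reporter transcript over DMSO is fitted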); conditions: HepG2 Attagene TRANS GR reporter, mRNA transcription
Summary of the method: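 In this trans-factorial format, exogenous NR-GAL4 chimeric proteins in transfected HepG2 cells regulate GAL4-UAS reporter transcription. After 24 h treatment, reporter mRNA induction relative to DMSO is read by RT-PCR and capillary electrophoresis.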

[14] = target: Bile acid receptor (Homo sapiens) (UniProt Q96RI1); assay: ATG_FXR_TRANS: Attagene TRANS-FACTORIAL HepG2 Assay for Farnesoid X Receptor (FXR) (AID 2282979; active = hit-call score of the fitted dose curve at least 0.9, where 1 is the maximum;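 note: hits raise reporter mRNA above DMSO so AC50 marks FXR activation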); conditions: HepG2 Attagene TRANS FXR-GAL4 reporter transcription
Summary of the method: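 Chimeric FXR-GAL4 activity in transiently transfected human HepG2 liver cells is scored as induction of reporter mRNA after 24 h of dosing. Detection uses RT-PCR with fluorescent labelling and capillary electrophoresis, with DMSO serving as baseline.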

[15] = ATG_M_06_TRANS: Attagene TRANS-FACTORIAL HepG2 Assay for M06 Transcription Factor (Internal Marker) (AID 2282983; active = hit-call score of the fitted dose curve at least 0.9, where 1 is the maximum;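 note: reporter transcript level by RT-PCR then capillary electrophoresis fluorescence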); conditions: HepG2 Attagene TRANS M06 internal marker reporter
Summary of the method: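 Measured by capillary electrophoresis of fluorescently labelled RT-PCR products, this endpoint reflects reporter mRNA in HepG2 cells harbouring exogenous NR-GAL4 reporter constructs after 24 h exposure, with DMSO as baseline.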

[16] = target: Estrogen-related receptor gamma (Homo sapiens) (UniProt P62508); assay: ATG_ERRg_TRANS: Attagene TRANS-FACTORIAL HepG2 Assay for human Estrogen-Related Receptor gamma (ERRg) (AID 2282977; active = hit-call score of the fitted dose curve at least 0.9, where 1 is the maximum;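 note: hits increase reporter signal over DMSO so potencies reflect activators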); conditions: HepG2 Attagene TRANS reporter, ERRg transactivation
Summary of the method: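 HepG2 cells transiently transfected with multiplexed GAL4-UAS reporter units driven by chimeric NR-Gal4 proteins; 24 h exposure. Reporter mRNA quantified by RT-PCR, fluorescent labelling, HpaI digestion and capillary electrophoresis; gain of signal vs DMSO.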

Hepatocyte nuclear factor 4-alpha (Homo sapiens), sequence (P41235 whole entry, looked up, the tested form may be a part): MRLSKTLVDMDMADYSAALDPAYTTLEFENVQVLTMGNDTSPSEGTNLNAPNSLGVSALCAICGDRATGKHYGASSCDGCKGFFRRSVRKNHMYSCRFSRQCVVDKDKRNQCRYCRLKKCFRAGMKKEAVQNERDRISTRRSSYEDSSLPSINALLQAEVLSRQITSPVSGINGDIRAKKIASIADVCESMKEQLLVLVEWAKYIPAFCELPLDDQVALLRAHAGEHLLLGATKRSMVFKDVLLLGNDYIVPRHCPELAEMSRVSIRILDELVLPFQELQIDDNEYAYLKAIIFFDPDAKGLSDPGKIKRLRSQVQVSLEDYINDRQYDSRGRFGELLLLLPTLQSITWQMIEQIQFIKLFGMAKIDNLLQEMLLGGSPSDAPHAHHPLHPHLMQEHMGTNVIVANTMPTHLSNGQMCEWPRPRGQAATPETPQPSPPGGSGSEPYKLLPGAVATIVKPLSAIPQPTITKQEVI
Bile acid receptor (Homo sapiens), sequence (Q96RI1 whole entry, looked up, the tested form may be a part): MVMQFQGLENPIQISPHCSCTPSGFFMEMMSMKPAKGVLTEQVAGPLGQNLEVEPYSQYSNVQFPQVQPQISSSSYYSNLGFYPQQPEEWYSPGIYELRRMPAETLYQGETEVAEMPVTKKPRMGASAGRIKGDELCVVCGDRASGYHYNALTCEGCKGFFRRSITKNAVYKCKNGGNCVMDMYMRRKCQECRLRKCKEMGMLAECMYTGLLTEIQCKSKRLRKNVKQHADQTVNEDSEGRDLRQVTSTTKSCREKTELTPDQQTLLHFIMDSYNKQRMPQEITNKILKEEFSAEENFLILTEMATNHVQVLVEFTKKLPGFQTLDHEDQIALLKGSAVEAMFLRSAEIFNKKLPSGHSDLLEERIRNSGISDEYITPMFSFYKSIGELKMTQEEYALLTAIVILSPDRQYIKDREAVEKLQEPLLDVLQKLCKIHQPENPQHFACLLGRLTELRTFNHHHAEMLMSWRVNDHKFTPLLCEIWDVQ
Nuclear respiratory factor 1 (Homo sapiens), sequence (Q16656 whole entry, looked up, the tested form may be a part): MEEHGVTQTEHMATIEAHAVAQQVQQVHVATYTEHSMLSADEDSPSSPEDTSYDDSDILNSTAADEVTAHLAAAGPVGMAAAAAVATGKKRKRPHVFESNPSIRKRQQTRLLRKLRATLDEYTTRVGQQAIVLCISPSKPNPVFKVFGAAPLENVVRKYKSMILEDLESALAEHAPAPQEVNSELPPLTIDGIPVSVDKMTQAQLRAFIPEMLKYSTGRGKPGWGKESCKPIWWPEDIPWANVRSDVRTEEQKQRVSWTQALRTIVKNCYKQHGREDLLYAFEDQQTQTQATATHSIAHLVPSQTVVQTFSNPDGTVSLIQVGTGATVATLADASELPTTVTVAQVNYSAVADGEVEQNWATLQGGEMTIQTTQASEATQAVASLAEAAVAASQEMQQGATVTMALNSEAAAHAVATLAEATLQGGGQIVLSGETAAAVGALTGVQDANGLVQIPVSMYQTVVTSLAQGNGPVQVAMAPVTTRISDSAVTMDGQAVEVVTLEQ
Myc proto-oncogene protein (Homo sapiens), sequence (P01106 whole entry, looked up): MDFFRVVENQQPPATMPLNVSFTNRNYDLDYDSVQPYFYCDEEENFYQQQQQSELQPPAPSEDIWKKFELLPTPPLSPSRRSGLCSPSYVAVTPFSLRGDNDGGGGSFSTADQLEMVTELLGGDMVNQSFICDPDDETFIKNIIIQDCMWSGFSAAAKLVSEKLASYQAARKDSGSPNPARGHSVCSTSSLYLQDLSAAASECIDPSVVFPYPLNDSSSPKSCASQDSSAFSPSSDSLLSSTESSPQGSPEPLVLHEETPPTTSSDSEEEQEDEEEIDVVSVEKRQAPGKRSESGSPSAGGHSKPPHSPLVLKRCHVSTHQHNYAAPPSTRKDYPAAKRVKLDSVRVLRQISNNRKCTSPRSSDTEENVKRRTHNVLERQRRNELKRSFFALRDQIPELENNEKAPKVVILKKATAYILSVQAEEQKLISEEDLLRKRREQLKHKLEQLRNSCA
Nuclear receptor subfamily 4 group A member 2 (Homo sapiens), sequence (P43354 whole entry, looked up, the tested form may be a part): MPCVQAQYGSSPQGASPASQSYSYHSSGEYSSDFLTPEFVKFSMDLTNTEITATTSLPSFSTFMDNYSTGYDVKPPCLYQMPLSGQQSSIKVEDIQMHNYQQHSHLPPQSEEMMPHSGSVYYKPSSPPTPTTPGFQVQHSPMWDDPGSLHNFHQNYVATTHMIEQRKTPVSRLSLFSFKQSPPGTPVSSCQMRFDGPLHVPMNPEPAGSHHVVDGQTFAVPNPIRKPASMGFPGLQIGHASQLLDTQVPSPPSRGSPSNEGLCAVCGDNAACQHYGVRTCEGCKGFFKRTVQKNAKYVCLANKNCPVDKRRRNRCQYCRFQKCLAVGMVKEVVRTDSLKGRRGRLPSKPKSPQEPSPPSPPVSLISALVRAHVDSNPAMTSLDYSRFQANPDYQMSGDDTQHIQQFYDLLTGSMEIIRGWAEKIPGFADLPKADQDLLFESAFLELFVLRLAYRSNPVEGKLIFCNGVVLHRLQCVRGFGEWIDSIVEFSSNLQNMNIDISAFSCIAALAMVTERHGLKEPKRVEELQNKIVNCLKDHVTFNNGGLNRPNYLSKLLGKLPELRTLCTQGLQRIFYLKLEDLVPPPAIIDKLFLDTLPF
Glucocorticoid receptor (Homo sapiens), sequence (P04150 whole entry, looked up, the tested form may be a part): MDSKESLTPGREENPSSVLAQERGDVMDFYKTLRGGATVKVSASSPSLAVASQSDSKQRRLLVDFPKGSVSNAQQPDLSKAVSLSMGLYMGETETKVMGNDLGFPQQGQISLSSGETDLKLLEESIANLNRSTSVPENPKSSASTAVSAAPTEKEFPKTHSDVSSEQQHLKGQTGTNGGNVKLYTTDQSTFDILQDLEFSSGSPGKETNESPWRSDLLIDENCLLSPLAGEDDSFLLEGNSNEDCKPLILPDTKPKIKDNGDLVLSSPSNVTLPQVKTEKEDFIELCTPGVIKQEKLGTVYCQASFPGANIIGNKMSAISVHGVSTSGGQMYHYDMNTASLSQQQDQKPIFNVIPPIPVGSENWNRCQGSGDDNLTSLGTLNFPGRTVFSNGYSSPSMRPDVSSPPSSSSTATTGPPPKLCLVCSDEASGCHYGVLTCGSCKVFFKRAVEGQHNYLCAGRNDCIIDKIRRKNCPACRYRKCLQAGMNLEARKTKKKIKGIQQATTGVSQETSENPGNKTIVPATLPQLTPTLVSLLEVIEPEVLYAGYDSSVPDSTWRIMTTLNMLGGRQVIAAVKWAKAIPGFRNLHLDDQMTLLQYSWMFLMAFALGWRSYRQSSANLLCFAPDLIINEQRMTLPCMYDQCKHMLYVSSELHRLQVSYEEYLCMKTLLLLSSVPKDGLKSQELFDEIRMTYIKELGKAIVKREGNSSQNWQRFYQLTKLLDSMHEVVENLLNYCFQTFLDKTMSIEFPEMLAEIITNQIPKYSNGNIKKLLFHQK
Oxysterols receptor LXR-beta (Homo sapiens), sequence (P55055 whole entry, looked up, the tested form may be a part): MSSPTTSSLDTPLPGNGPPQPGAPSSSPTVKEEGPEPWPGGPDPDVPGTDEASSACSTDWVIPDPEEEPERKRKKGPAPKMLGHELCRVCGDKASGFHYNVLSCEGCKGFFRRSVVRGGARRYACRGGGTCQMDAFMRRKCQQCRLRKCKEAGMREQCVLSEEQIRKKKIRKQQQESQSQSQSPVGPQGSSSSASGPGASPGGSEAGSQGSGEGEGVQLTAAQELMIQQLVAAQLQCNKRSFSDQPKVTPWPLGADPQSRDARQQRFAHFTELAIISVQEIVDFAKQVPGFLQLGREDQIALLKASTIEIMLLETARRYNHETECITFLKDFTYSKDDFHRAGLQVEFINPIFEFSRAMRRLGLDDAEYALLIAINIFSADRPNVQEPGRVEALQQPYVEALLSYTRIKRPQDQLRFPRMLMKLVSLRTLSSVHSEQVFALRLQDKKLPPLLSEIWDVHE
Oxysterols receptor LXR-alpha (Homo sapiens), sequence (Q13133 whole entry, looked up): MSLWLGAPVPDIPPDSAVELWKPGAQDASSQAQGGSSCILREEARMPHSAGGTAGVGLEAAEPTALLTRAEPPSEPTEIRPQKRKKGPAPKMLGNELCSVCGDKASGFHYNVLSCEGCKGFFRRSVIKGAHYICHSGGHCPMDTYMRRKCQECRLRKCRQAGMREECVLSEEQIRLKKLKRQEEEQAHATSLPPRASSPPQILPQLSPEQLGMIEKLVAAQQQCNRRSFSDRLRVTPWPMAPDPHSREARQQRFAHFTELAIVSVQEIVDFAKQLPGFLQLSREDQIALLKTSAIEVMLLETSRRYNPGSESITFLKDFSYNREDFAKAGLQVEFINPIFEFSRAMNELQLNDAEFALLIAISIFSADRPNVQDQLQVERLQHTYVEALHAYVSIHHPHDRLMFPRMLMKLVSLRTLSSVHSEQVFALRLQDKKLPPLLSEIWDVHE
X-box-binding protein 1 (Homo sapiens), sequence (P17861 whole entry, looked up): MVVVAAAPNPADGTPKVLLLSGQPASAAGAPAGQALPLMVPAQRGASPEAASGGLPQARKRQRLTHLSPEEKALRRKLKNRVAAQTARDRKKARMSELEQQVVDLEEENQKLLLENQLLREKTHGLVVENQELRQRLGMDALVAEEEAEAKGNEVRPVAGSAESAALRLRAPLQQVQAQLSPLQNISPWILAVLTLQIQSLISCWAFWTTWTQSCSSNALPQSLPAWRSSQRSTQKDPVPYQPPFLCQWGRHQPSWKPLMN
Estrogen-related receptor gamma (Homo sapiens), sequence (P62508 whole entry, looked up, the tested form may be a part): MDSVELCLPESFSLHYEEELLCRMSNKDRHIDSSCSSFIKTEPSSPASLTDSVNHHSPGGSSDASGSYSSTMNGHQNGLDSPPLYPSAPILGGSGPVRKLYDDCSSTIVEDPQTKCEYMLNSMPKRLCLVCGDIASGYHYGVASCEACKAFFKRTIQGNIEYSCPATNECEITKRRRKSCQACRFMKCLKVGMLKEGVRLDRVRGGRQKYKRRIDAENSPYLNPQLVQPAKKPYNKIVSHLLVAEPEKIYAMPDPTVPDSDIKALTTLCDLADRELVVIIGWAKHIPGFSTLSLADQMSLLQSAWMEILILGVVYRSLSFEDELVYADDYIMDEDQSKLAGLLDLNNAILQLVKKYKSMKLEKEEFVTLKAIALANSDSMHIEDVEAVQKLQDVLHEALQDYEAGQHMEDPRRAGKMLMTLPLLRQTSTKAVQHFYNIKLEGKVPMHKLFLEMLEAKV

SMILES: O=C1NS(=O)(=O)c2ccccc21
- outcome [1]: inactive
- outcome [2]: inactive
- outcome [3]: inactive
- outcome [4]: inactive
- outcome [5]: inactive
- outcome [6]: inactive
- outcome [7]: inactive
- outcome [8]: inactive
- outcome [9]: inactive
- outcome [10]: inactive
- outcome [11]: inactive
- outcome [12]: inactive

SMILES: CNNCc1ccc(C(=O)NC(C)C)cc1
- outcome [1]: inactive
- outcome [2]: inactive
- outcome [13]: inactive
- outcome [6]: inactive
- outcome [7]: inactive
- outcome [9]: inactive
- outcome [10]: inactive
- outcome [11]: inactive
- outcome [12]: inactive

SMILES: O=C(c1ccccc1)c1ccccc1
- outcome [3]: inactive
- outcome [13]: inactive
- outcome [14]: inactive
- outcome [5]: inactive
- outcome [7]: inactive
- outcome [12]: inactive

SMILES: O=C(O)CN(CCCN(CC(=O)O)CC(=O)O)CC(=O)O
- outcome [1]: inactive
- outcome [3]: inactive
- outcome [4]: inactive
- outcome [5]: inactive
- outcome [6]: inactive
- outcome [8]: inactive
- outcome [10]: inactive
- outcome [11]: inactive
- outcome [12]: inactive

SMILES: CCCCC(CC)C(=O)O (stereo not given)
- outcome [1]: inactive
- outcome [3]: inactive
- outcome [4]: inactive
- outcome [15]: inactive
- outcome [7]: inactive
- outcome [8]: inactive
- outcome [10]: inactive
- outcome [11]: inactive
- outcome [12]: inactive

SMILES: Cc1cc(C(C)(C)C)c(O)c(C(C)(C)C)c1
- AC50 [1]: 33.4 µM (active) and 89.6 µM (active)
- outcome [2]: inactive
- AC50 [13]: 100 µM (active)
- outcome [14]: inactive
- outcome [4]: inactive
- outcome [5]: inactive
- outcome [15]: inactive
- outcome [7]: inactive
- AC50 [8]: 0.82 µM (active)
- outcome [9]: inactive
- AC50 [10]: 94.7 µM (active)
- outcome [10]: inactive
- AC50 [11]: 51.6 µM (active) and 20.5 µM (active)
- AC50 [12]: 51 µM (active) and 92.8 µM (active)

SMILES: OCCN1CN(CCO)CN(CCO)C1
- outcome [2]: inactive
- outcome [3]: inactive
- outcome [13]: inactive
- outcome [4]: inactive
- outcome [5]: inactive
- outcome [6]: inactive
- outcome [7]: inactive
- outcome [10]: inactive
- AC50 [11]: 144 µM (active)
- outcome [12]: inactive

SMILES: Cc1ccc(C)c(S(=O)(=O)O)c1
- outcome [1]: inactive
- outcome [3]: inactive
- outcome [4]: inactive
- outcome [7]: inactive
- outcome [8]: inactive
- outcome [9]: inactive
- outcome [10]: inactive
- outcome [11]: inactive
- outcome [12]: inactive

SMILES: O=C(c1cc(O)c(O)c(O)c1)c1ccc(O)c(O)c1O
- outcome [1]: inactive
- outcome [16]: inactive
- outcome [13]: inactive
- outcome [14]: inactive
- outcome [4]: inactive
- outcome [6]: inactive
- outcome [15]: inactive
- outcome [7]: inactive
- outcome [8]: inactive
- outcome [9]: inactive
- outcome [10]: inactive
- outcome [11]: inactive
- outcome [12]: inactive

SMILES: CCC1CO1 (stereo not given)
- outcome [1]: inactive
- outcome [3]: inactive
- outcome [13]: inactive
- outcome [6]: inactive
- outcome [8]: inactive
- outcome [10]: inactive
- outcome [11]: inactive
- outcome [12]: inactive

SMILES: C[C@]12CC[C@@H]3c4ccc(O)cc4CC[C@H]3[C@@H]1C[C@@H](O)[C@@H]2O
- outcome [2]: inactive
- outcome [3]: inactive
- outcome [13]: inactive
- outcome [4]: inactive
- outcome [7]: inactive
- outcome [8]: inactive
- outcome [9]: inactive
- outcome [10]: inactive
- outcome [11]: inactive
- outcome [12]: inactive

SMILES: O=S(=O)(O)c1ccccc1
- outcome [1]: inactive
- outcome [3]: inactive
- outcome [16]: inactive
- outcome [13]: inactive
- outcome [14]: inactive
- outcome [5]: inactive
- outcome [15]: inactive
- outcome [7]: inactive
- outcome [9]: inactive
- outcome [10]: inactive
- outcome [12]: inactive

SMILES: CC=O
- outcome [1]: inactive
- outcome [2]: inactive
- outcome [3]: inactive
- outcome [13]: inactive
- outcome [5]: inactive
- outcome [9]: inactive
- outcome [10]: inactive
- outcome [12]: inactive

SMILES: O=S(=O)(O)c1ccc2cc(O)ccc2c1
- outcome [1]: inactive
- outcome [2]: inactive
- outcome [13]: inactive
- outcome [6]: inactive
- outcome [7]: inactive
- outcome [9]: inactive
- outcome [10]: inactive
- outcome [11]: inactive
- outcome [12]: inactive

SMILES: CC(=O)Nc1ccc(O)cc1
- outcome [1]: inactive
- outcome [15]: inactive
- outcome [7]: inactive
- outcome [9]: inactive
- outcome [12]: inactive

SMILES: Cc1ccc(S(=O)(=O)O)cc1
- outcome [1]: inactive
- outcome [3]: inactive
- outcome [4]: inactive
- outcome [15]: inactive
- outcome [7]: inactive
- outcome [8]: inactive
- outcome [9]: inactive
- outcome [10]: inactive
- outcome [12]: inactive

SMILES: CC1=NN(c2ccccc2)C(=O)C1
- outcome [13]: inactive
- outcome [5]: inactive
- outcome [7]: inactive
- outcome [9]: inactive
- outcome [10]: inactive
- outcome [11]: inactive
- outcome [12]: inactive

SMILES: CCCCCCCCCCCC
- outcome [1]: inactive
- outcome [2]: inactive
- outcome [3]: inactive
- outcome [13]: inactive
- outcome [5]: inactive
- outcome [7]: inactive
- outcome [8]: inactive
- outcome [9]: inactive
- outcome [10]: inactive
- outcome [11]: inactive
- outcome [12]: inactive
